Test results reported in PubChem BioAssay (NCATS).
Records with an inconclusive call do not appear. Calls of active or inactive are those of the source. Calls follow the shape of the dose curve; as a rule, active = well fitted cell-killing curve with a large enough effect; inconclusive = small, poorly fitted or top-dose-only effect, or effect the other way; inactive = flat fitted curve, though single readings scatter. *1 amine or outer side, *2 acyl side, *3 side chain or, on linkers, in order; H or OH if unused. Where a SMILES comes first, the peptide text is derived from it. [ ]: non-standard residue; d: D form. The star is where a group is joined. ξ: configuration not given here. X9 = CCC(C)(N*)C(=O)C1CC[C@@H](C(=O)N[C@@H](Cc2ccccc2)C(=O)NCC(=O)O)N1; X8 = O=C([C@@H]1CC(O)CN1[*:1])[*:2]; aIle = CC[C@@H](C)[C@H](N)C(=O)O; Thr(3ξ) = CC(O)[C@H](N)C(=O)O; ξIva = CCC(C)(N)C(=O)O; Aib = CC(C)(N)C(=O)O

Columns and labels:
Experiment in all cases: Primary qHTS to identify gynecologic anti-cancer compounds using libraries of approved drugs and bioactive compounds (AID 1345084); also: nearly all actives have a fitted effect of over 55% in size
C33A = settings: Gynecologic cancer cell panel viability, ATPlite luminescence, 48 h; series mostly up to 57.5 µM
In short: (§1)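 Cell viability after 48 h drug treatment, ATPlite luminescence readout; five doses.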

CAOV3 = settings: Gynecologic cancer cell panel viability, ATPlite luminescence, 48 h; series mostly up to 57.5 µM
In short: as §1

Es-2 = settings: Gynecologic cancer cell panel viability, ATPlite luminescence, 48 h; series mostly up to 57.5 µM
In short: as §1

HeLa = settings: Gynecologic cancer cell panel viability, ATPlite luminescence, 48 h; series mostly up to 57.5 µM
In short: as §1

Hek293T = settings: Gynecologic cancer cell panel viability, ATPlite luminescence, 48 h, control line for the selectivity index; series mostly up to 57.5 µM
In short: as §1

JEG-3 = settings: Gynecologic cancer cell panel viability, ATPlite luminescence, 48 h; series mostly up to 57.5 µM
In short: as §1

OV90 = settings: Gynecologic cancer cell panel viability, ATPlite luminescence, 48 h; series mostly up to 57.5 µM
In short: as §1

PA-1 = settings: Gynecologic cancer cell panel viability, ATPlite luminescence, 48 h; series mostly up to 57.5 µM
In short: as §1

SKOV3 = settings: Gynecologic cancer cell panel viability, ATPlite luminescence, 48 h; series mostly up to 57.5 µM
In short: as §1

Tov-21-G = settings: Gynecologic cancer cell panel viability, ATPlite luminescence, 48 h; series mostly up to 57.5 µM
In short: as §1

Tov112D = settings: Gynecologic cancer cell panel viability, ATPlite luminescence, 48 h; series mostly up to 57.5 µM
In short: as §1

CASKI = settings: Gynecologic cancer cell panel viability, ATPlite luminescence, 48 h; series mostly up to 57.5 µM
In short: as §1
% is scaled to controls: 0 for no effect and ±100 for the full control effect.

Cc1ccc(C)c(NC(=O)CNS(=O)(=O)c2ccc3[nH]c(=O)oc3c2)c1
inactive: Potency (C33A) | Potency (CAOV3) | Potency (Es-2) | Potency (HeLa) | Potency (Hek293T) | Potency (JEG-3) | Potency (OV90) | Potency (PA-1) | Potency (SKOV3) | Potency (Tov-21-G) | Potency (Tov112D)

COc1cc(CO)ccc1O[C@@H]1O[C@H](CO)[C@@H](O)[C@H](O)[C@H]1O
inactive: Potency (C33A) | outcome (CASKI) | Potency (Es-2) | Potency (HeLa) | Potency (Hek293T) | Potency (JEG-3) | Potency (OV90) | Potency (PA-1) | Potency (SKOV3) | Potency (Tov-21-G) | Potency (Tov112D)

CC[C@@H](C)[C@H](N)C(=O)N1Cc2ccccc2C1
inactive: Potency (C33A) | outcome (CASKI) | Potency (Es-2) | Potency (HeLa) | Potency (Hek293T) | Potency (JEG-3) | Potency (OV90) | Potency (PA-1) | Potency (SKOV3) | Potency (Tov-21-G) | Potency (Tov112D)

CCNC(=O)C1CC(F)(c2ccc(CN3CCCC3)c(F)c2)C1 (centres undefined)
inactive: Potency (C33A) | outcome (CASKI) | Potency (Es-2) | Potency (HeLa) | Potency (Hek293T) | Potency (JEG-3) | Potency (OV90) | Potency (PA-1) | Potency (SKOV3) | Potency (Tov-21-G) | Potency (Tov112D)

CC[C@@H](C)[C@H](NC(=O)C(C)(C)NC(=O)[C@H](CCC(N)=O)NC(=O)C(C)(CC)NC(=O)[C@H](Cc1c[nH]c2ccccc12)NC(C)=O)C(=O)N[C@H](C(=O)NC(C)(C)C(=O)N[C@@H](CC(C)C)C(=O)NC(C)(C)C(=O)N1CCC[C@H]1C(=O)N[C@@H](CCC(N)=O)C(=O)NC(C)(C)C(=O)N1CC(O)C[C@H]1C(=O)NC(C)(CC)C(=O)C1CC[C@@H](C(=O)N[C@@H](Cc2ccccc2)C(=O)NCC(=O)O)N1)C(C)O (some centres undefined) (Ac-W[ξIva]Q[Aib][aIle][Thr(3ξ)][Aib]L[Aib]PQ[Aib][X8]-X9)
inactive: activity change, negative = cytotoxicity (C33A) -11% [at 6.55 µM] | activity change, negative = cytotoxicity (CAOV3) -26.3% [at 6.55 µM] | activity change, negative = cytotoxicity (Es-2) 1.15% [at 6.55 µM] | activity change, negative = cytotoxicity (HeLa) -27.1% [at 6.55 µM] | activity change, negative = cytotoxicity (Hek293T) -15.3% [at 6.55 µM] | activity change, negative = cytotoxicity (OV90) -20.1% [at 6.55 µM] | activity change, negative = cytotoxicity (PA-1) -32% [at 6.55 µM] | activity change, negative = cytotoxicity (SKOV3) -9.13% [at 6.55 µM] | activity change, negative = cytotoxicity (Tov-21-G) -16.8% [at 6.55 µM] | activity change, negative = cytotoxicity (Tov112D) -24.7% [at 6.55 µM]

COc1cc2c(cc1OC)N1C(=O)C[C@@]34C=CC[N@+]5([O-])CC[C@H]2[C@H](CC3)[C@@]145
inactive: Potency (C33A) | outcome (CASKI) | Potency (Es-2) | Potency (HeLa) | Potency (Hek293T) | Potency (JEG-3) | Potency (OV90) | Potency (PA-1) | Potency (SKOV3) | Potency (Tov-21-G) | Potency (Tov112D)

CC(=O)OC1C(C)C2C(OC3OC(CO)C(O)C(O)C3O)OC=C(C(=O)O)C2C1OC(=O)c1ccccc1 (centres undefined)
inactive: Potency (C33A) | outcome (CASKI) | Potency (Es-2) | Potency (HeLa) | Potency (Hek293T) | Potency (JEG-3) | Potency (OV90) | Potency (PA-1) | Potency (SKOV3) | Potency (Tov-21-G) | Potency (Tov112D)

CN[C@H](CNC(=O)N1CCC[C@@H]([C@@H](OCCNC(=O)OC)c2cccc(Cl)c2)C1)C[C@H]1CCCOC1
inactive: Potency (C33A) | outcome (CASKI) | Potency (Es-2) | Potency (HeLa) | Potency (Hek293T) | Potency (JEG-3) | Potency (OV90) | Potency (PA-1) | Potency (SKOV3) | Potency (Tov-21-G) | Potency (Tov112D)

O=C(O[C@H]1[C@H](Oc2ccc(O)cc2CO)O[C@H](CO)[C@@H](O)[C@@H]1O)c1ccccc1
inactive: Potency (C33A) | outcome (CASKI) | Potency (Es-2) | Potency (HeLa) | Potency (Hek293T) | Potency (JEG-3) | Potency (OV90) | Potency (PA-1) | Potency (SKOV3) | Potency (Tov-21-G) | Potency (Tov112D)

CC(C)N(CCCNC(=O)Nc1ccc(C(C)(C)C)cc1)C[C@H]1O[C@@H](n2ccc3c(N)ncnc32)[C@H](O)[C@@H]1O
inactive: Potency (C33A) | outcome (CASKI) | Potency (Es-2) | Potency (HeLa) | Potency (Hek293T) | Potency (JEG-3) | Potency (OV90) | Potency (PA-1) | Potency (SKOV3) | Potency (Tov-21-G) | Potency (Tov112D)

C=C1[C@H]2CCC3[C@]4(C)CCC[C@@](C)(C(=O)O)C4CC[C@]3(C2)[C@H]1OC(C)=O (some centres undefined)
inactive: Potency (C33A) | outcome (CASKI) | Potency (Es-2) | Potency (HeLa) | Potency (Hek293T) | Potency (JEG-3) | Potency (OV90) | Potency (PA-1) | Potency (SKOV3) | Potency (Tov-21-G) | Potency (Tov112D)

C=C(C(=O)O)C1CC(OC(=O)CC(C)CC)C2(C)CCCC(=C)C2C1 (centres undefined)
inactive: Potency (C33A) | outcome (CASKI) | Potency (Es-2) | Potency (HeLa) | Potency (Hek293T) | Potency (JEG-3) | Potency (OV90) | Potency (PA-1) | Potency (SKOV3) | Potency (Tov-21-G) | Potency (Tov112D)

CC(C)(O)C1CC=C(C(=O)OC[C@H]2O[C@@H](OC(=O)C3=CCC(C(C)(C)O)CC3)[C@H](O)[C@@H](O)[C@@H]2O)CC1 (some centres undefined)
inactive: Potency (C33A) | outcome (CASKI) | Potency (Es-2) | Potency (HeLa) | Potency (Hek293T) | Potency (JEG-3) | Potency (OV90) | Potency (PA-1) | Potency (SKOV3) | Potency (Tov-21-G) | Potency (Tov112D)

CC1=C2C[C@@]3(C)[C@@H](CCC[C@@H]3C)C[C@@]2(O)OC1=O
inactive: Potency (C33A) | outcome (CASKI) | Potency (Es-2) | Potency (HeLa) | Potency (Hek293T) | Potency (JEG-3) | Potency (OV90) | Potency (PA-1) | Potency (SKOV3) | Potency (Tov-21-G) | Potency (Tov112D)

CC(C)C1NC(=O)C2CCCN2C1=O (centres undefined)
inactive: Potency (C33A) | outcome (CASKI) | Potency (Es-2) | Potency (HeLa) | Potency (Hek293T) | Potency (JEG-3) | Potency (OV90) | Potency (PA-1) | Potency (SKOV3) | Potency (Tov-21-G) | Potency (Tov112D)
